# Screen size: about 370,000 compounds; about 4,100 (1.1%) were called active. The list comes from a sample in which actives are over-represented; it also holds similar structures and randomly drawn compounds. A number with no mark means an inactive call.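 The calls were made as follows: active = inhibition above the mean over all tested compounds plus 3 SD (cut at about 3.6% in these data); inactive = the rest.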
# Assay: DAX1 (NR0B1) inhibitors on StAR promoter, primary screen, cell-based, luminescence, SF-1 (NR5A1), full-length DAX-1 (AID 652010);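 also: 0% = DAX-1 cells with DMSO and 100% = cells lacking DAX-1 with DMSO; higher inhibition means more luminescence from relief of DAX-1 repression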
# Conditions: HEK293T StAR-luciferase reporter, SF-1/DAX-1 repression relief; at 6.8 µM; active compounds read high
row,SMILES,inhibition
1,CCCCn1nc(C(=O)N2CCc3ccccc32)c2ccccc2c1=O,-1%
2,Nc1nc2c(ncn2[C@@H]2O[C@H](C(=O)N[C@H](Cc3ccccc3)C(=O)NCC3CCCCC3)[C@@H](O)[C@H]2O)c(=O)[nH]1,1.02%
3,CCOC(=O)c1cc2c(nc1NC(=S)Nc1ccccc1)CC(C)(CC)OC2 (stereo not drawn),-0.51%
4,COC(=O)[C@]12C[C@H](CC(=O)NCc3ccc(C)o3)C(=O)N(CCC3=CCCCC3)C1=C[C@H](C(C)(C)C)O[C@@H]2C,-0.72%
5,Cc1ccsc1C(=O)NCCc1ccco1,4.3% (active)
6,Cc1cc(C)cc(N(CCC#N)C(=O)CN2C(=O)NC3(CCCC3)C2=O)c1,-0.09%
7,Nc1ccc(C(=O)Nc2ccccc2N)cc1,15.9% (active)
8,COc1ccc(CCNC(=O)COC(=O)Cc2cccc(F)c2)cc1,2.2%
9,CCCCC[C@H](C)N1C[C@@H](COCc2ccccc2)Oc2cc(N3CC[C@@H](N(C)C)C3)ccc2S1(=O)=O,0.28%
10,COc1cc(OC)c(C(=O)N2CCCC2)cc1OC,-0.07%
11,COC(=O)C(C(=O)OC)c1ccccc1NS(=O)(=O)c1cccc2ccccc12,0.06%
12,CCOC(=O)C(=O)N(Cc1ccccc1)c1ccccc1C(=O)Nc1cc(OC)ccc1OC,-0.54%
13,CC1CCN(c2ccc(-c3ccc(NC(=O)c4ccco4)cc3)nn2)CC1,2.92%
14,O=C(COc1ccc(Br)cc1F)NCC1(N2CCCCC2)CCCCC1,0.06%
15,CN1CCN(C(=O)c2ccc(-c3ccc(Br)cc3)o2)CC1,4.56% (active)
16,N#Cc1ccc(OC[C@@H](O)CN2CCC(C(O)(c3ccccc3)c3ccccc3)CC2)c(F)c1,-0.27%
17,COc1ccc(CCNC(=O)CSc2nc3c([nH]2)c(=O)n(C)c(=O)n3C)cc1,0.31%
18,COP(=O)(O)CNC(=O)OCc1ccccc1,-0.36%
19,Cc1ccccc1OCCC(=O)OCC(=O)NCCc1ccc(S(N)(=O)=O)cc1,2.36%
20,Cc1c[nH]c2cccc(-c3ccc(Cl)cc3)c12,-0.32%
21,Cc1ccc(-n2c(SCC(=O)Nc3ccc(S(=O)(=O)Nc4nccs4)cc3)nnc2-c2cccnc2)cc1,0.65%
22,CCOC(=O)[C@]12CCCC3=C1N(CCC3)C(=O)[C@@H](CC(=O)N1CCSCC1)C2,0.52%

row,SMILES,inhibition
1,CC(C)(C)C(c1nc2ccccc2[nH]1)n1c(Cc2csc3ccccc23)nc2ccccc21 (stereo not drawn),0.83%
2,CCOc1ccc(N(CC(=O)Nc2c(C)n(C)n(-c3ccccc3)c2=O)S(=O)(=O)c2ccc(Cl)s2)cc1,-1.26%
3,CCOc1ccc(NC(=O)C2CCCN(C(=O)Nc3ccccc3)C2)cc1 (stereo not drawn),-0.8%
4,COC(=O)C1C(=O)c2c([nH]c(C(=O)OCCSC)c2C)CC1C (stereo not drawn),5.6% (active)
5,Cn1c(-c2ccccc2)c[n+]2c1CCCCC2,0.1%
6,COc1ccc(CCOC2OC(CO)C(OC(=O)/C=C/c3ccc(O)c(OC)c3)C(O[C@H]3O[C@@H](C)[C@H](O)[C@@H](O)[C@H]3O)C2O)cc1O (stereo partly drawn),4.55% (active)
7,COc1ccc(S(=O)(=O)NCC(=O)NC2CC2)cc1OC,-0.86%
8,COc1ccc(N2CCN(CCNS(=O)(=O)c3ccc([N+](=O)[O-])cc3)CC2)cc1,-1.45%
9,O=C(Nc1ncccc1O)c1ccc(S(=O)(=O)N2CCCC2)cc1,10.9% (active)
10,N#Cc1cccc(OC(=O)c2ccc3c(=O)n4c(nc3c2)CCC4)c1,-0.02%
11,CN1C(=O)/C(=C/C=C2\SCCN2C)OC1=S,3.87% (active)
12,CC(C)C[C@H]1CN([C@@H](CC(C)C)CN2CCC[C@@H]2CN2C(=O)C(=O)NC[C@@H]2Cc2ccccc2)C(=O)C(=O)N1CCc1ccccc1,-1.31%
13,O=C(COc1ccc(-c2ccccc2)cc1)NN=C1CCCC1,-1.32%
14,O=C(Nc1ccn(Cc2ccccc2)n1)c1n[nH]c([N+](=O)[O-])c1Cl,5.27% (active)
15,Cc1ccc(C(=O)N/N=C/c2sc(=O)n(Cc3cccc(C(=O)O)c3)c2Cl)cc1,-0.16%
16,COc1cccc(C(=O)Nc2ccc3nc4n(c(=O)c3c2)CCCCC4)c1,-0.05%
17,COc1ccc(C2C(C(C)=O)=C(O)C(=O)N2c2nccs2)cc1 (stereo not drawn),0.43%
18,O=C1c2ccccc2C(c2nc3ccccc3[nH]2)N1c1ccccc1 (stereo not drawn),-1.53%
19,C=CCN1C(=O)[C@@H](CC(=O)NCC2CCCCC2)[C@]2(C(=O)OC)CCCCC=C12,0.53%
20,CCOC(=O)c1c(NC(=S)Nc2ccccc2)sc2c1CCN(C)C2,0.23%
21,Cc1ccnc(NC(=O)CNC(=O)c2ccccc2)c1,6.34% (active)
22,Cc1ccc(/C=N/NC(=O)COc2ccccc2-c2ccccc2)cc1,4.21% (active)

row,SMILES,inhibition
1,COC(=O)C1=C(C)N(Cc2cccc(C(F)(F)F)c2)C(=NCc2ccccc2)NC1c1ccccc1C(F)(F)F (stereo not drawn),-0.23%
2,Cc1cccc(N(CC(=O)Nc2ccc(-c3nc4ccc(C)cc4s3)cc2)S(C)(=O)=O)c1,1.57%
3,CC(C)CNc1cccc2c1S(=O)(=O)N(Cc1cn(Cc3ccc(Cl)cc3)nn1)Cc1ccccc1O2,-0.85%
4,CSc1ncnc2c1ncn2CCCNCc1cccs1,0.19%
5,Nn1c(SCC(=O)Nc2ccc(S(N)(=O)=O)cc2)nnc1-c1n[nH]c2c1CCC2,0.11%
6,CC(C)(C)c1csc(NC2=NS(=O)(=O)c3ccccc32)n1,5.84% (active)
7,COc1ccc(/C(N)=N/OC(=O)Oc2ccccc2)cc1,-0.74%
8,COc1ccc(OCc2cc(C(=O)NCC3(C)COC3)no2)c(Cl)c1,-0.13%
9,COc1ccc2nc(SCc3ccccc3)nc(C)c2c1,5.06% (active)
10,Cc1ccccc1CN1CCCCC(NC(=O)Nc2ccccc2F)C1=O (stereo not drawn),-2.67%
11,COc1ccc(C(=O)COC(=O)CN2C(=O)C3CC=CCC3C2=O)c(OC)c1 (stereo not drawn),1.03%
12,C(=N\Nc1ccc2ccccc2n1)/c1ccc2c(c1)OCO2,8.27% (active)
13,CC(C)(C)c1ccc(/C=C/C(=O)Nc2ncccn2)cc1,3.9% (active)
14,CC(=O)Nc1cccc(C(=O)OCC(=O)NCc2cc(C)c(O)c(C)c2)c1,2.37%
15,C=CCN(CC=C)C(=O)CN1C(=O)c2ccccc2C1=O,-0.48%
16,CC(C)c1cccc(-c2csc(C(O)c3ccccc3)n2)c1 (stereo not drawn),0.06%
17,C/C(=N\NC(=O)c1ccc(NS(=O)(=O)c2cccs2)cc1)c1ccc2ccccc2c1,0.35%
18,CC(=O)O[C@@]1(C(C)=O)CCC2[C@H]3C=C(C)C4=CC(=O)CC[C@@]4(C)C3CC[C@]21C (stereo partly drawn),-0.75%
19,CSCCC(NC(=O)c1ccco1)C(=O)OCC(=O)Nc1ncc(Cl)c(C)c1Cl (stereo not drawn),-0.11%
20,CCN(CC)C(=O)CC[C@@H]1CC[C@]2(CCCN(S(=O)(=O)C3CCCCC3)C2)O1,-1.81%
21,O=C(CSc1nc2c(c(=O)[nH]1)CCCC2)N1CCCCC1,-0.21%
22,CCc1nc2ccc(C(=O)Nc3ccc(OC)c(OC)c3)cn2c1N(C)C(=O)c1cccc(OC)c1,-1.08%

row,SMILES,inhibition
1,CCOC(=O)c1oc2c(CN3CCN(CCO)CC3)c(O)c(CC)cc2c(=O)c1-c1nc2ccccc2s1,0%
2,Cc1nn(-c2ccccc2)c2c1C(c1cccc([N+](=O)[O-])c1)N(c1ccccc1)C(=O)N2 (stereo not drawn),-0.06%
3,c1ccc2[nH]c(-c3nc4ccccc4[nH]3)nc2c1,5.77% (active)
4,O=C(NC1CCCCN(Cc2ccc(Cl)cc2)C1=O)c1ccc(Br)cc1 (stereo not drawn),-1.64%
5,Cc1nn(C(=O)c2ccoc2C)c(N)c1-c1ccccc1,3.82% (active)
6,COC(=O)c1cc2c(c3c4ccccc4n(S(=O)(=O)c4cccc(C)c4)c13)C(=O)N(Cc1ccccc1)C2,-1.85%
7,CCOc1cc(C(=O)Nc2ccc(S(=O)(=O)Nc3cnc4ccccc4n3)cc2)cc(OCC)c1OCC,-0.22%
8,CC(C)N(Cc1nnc(-c2ccc(Cl)cc2)o1)C(=O)C1=COCCO1,-1.6%
9,Cc1sc2ncnc(N3CCC(C(=O)Nc4nc5ccc(Cl)cc5s4)CC3)c2c1C,4.32% (active)
10,CN1CCCc2nc(-c3ccccc3)ccc21,1.43%
11,O=C(N1CCOCC1)N1CC[C@H]2[C@H](CCCN2Cc2ccc(F)cc2)C1,0.58%
12,CN1[C@H](Cc2ccccc2)COc2cccc(N3CCSCC3)c2S1(=O)=O,-1%
13,O=[N+]([O-])c1ccc2c(c1)C(O)n1nc(-c3ccccc3)nc1S2 (stereo not drawn),-0.33%
14,CC(=O)N1CCCN(C2=Nc3ccccc3Sc3ccccc32)CC1,-0.16%
15,COC(=O)c1cc(NC(=O)c2cc(C(C)(C)C)nn2Cc2cccc(C)c2)ccc1N1CCOCC1,-0.35%
16,CC1(C)NC(=O)N(CC(=O)N2CCN(S(=O)(=O)c3ccccc3F)CC2)C1=O,-1%
17,COC(=O)C12C=C3CC(c4ccccc4)=C3C(=O)N1Cc1[nH]c3ccccc3c1C2 (stereo not drawn),0.17%
18,CN1C[C@]2(C=C3CCCCC3n3c(=O)n(-c4ccccc4)c(=O)n32)N=C1NC(=O)c1ccccc1 (stereo partly drawn),-0.17%
19,C=CCN1C(=O)[C@@H](CC(=O)N2CCN(C(=O)OCC)CC2)[C@]2(C(=O)OCC)CCCCC/C=C/12,1.04%
20,Cc1ccc(-c2nc(C3CCCN(S(=O)(=O)c4ccc(Br)s4)C3)no2)cc1 (stereo not drawn),0.62%
21,N#Cc1ccccc1OC[C@@H](O)CN1CCC(C(O)(c2ccccc2)c2ccccc2)CC1,-0.84%
22,Cc1ccc(CN2CCC(N3CCC(C(=O)NCC4CCCO4)CC3)CC2)o1 (stereo not drawn),0.9%
